Measurements as given in publication PMC7862700, “An all-to-all approach to the identification of sequence-specific readers for epigenetic DNA modifications on cytosine”.

How the values were obtained:
Assay in all cases: DAPPL (digital affinity profiling via proximity ligation, sequencing); 10 mM Tris-HCl pH 7.5, 50 mM NaCl, 1 mM DTT, 4% glycerol, room temperature, 30 min; GST-TFs on glutathione beads, 16-mer random dsDNA library, 0.1% formaldehyde crosslink after washing; high values mean tight binding
Conditions in all cases: protein: recombinant; tags: N-terminal GST; dsDNA, one strand shown
FLI1 = target: T1, FLI1 (Homo sapiens, UniProt Q01543 1-452)
T1 sequence: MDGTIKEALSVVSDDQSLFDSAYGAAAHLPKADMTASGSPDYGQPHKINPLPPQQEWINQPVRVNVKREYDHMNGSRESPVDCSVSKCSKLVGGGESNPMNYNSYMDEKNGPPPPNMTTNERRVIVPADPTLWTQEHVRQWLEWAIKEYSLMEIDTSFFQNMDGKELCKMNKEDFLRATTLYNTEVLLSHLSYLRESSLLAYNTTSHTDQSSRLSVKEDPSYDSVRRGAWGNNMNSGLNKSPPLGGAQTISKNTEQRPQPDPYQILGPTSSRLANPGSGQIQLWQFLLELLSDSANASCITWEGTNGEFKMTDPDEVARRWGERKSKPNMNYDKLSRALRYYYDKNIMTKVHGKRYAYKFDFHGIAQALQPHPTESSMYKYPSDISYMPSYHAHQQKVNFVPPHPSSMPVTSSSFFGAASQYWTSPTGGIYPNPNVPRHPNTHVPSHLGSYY
Procedure, shortened: (§1)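 Beads coated with glutathione captured GST-fused human transcription factors that had been expressed in yeast, and the factors were then given DNA barcodes and pooled with a tag-only sample. The pools were incubated with 200 nmole of a random double-stranded 16-mer DNA library in Tris/NaCl/DTT/glycerol buffer for 30 min at room temperature, washed, crosslinked with 0.1% formaldehyde and proximity-ligated with BsaI/T4 ligase at 37 °C for 1 h. PCR amplification and Illumina NextSeq500 sequencing came last. Binding signal is each hexamer's read frequency for a factor divided by its frequency for the tag-only sample.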

ELK1 = target: T2, ELK1 (Homo sapiens, UniProt P19419 1-428)
T2 sequence: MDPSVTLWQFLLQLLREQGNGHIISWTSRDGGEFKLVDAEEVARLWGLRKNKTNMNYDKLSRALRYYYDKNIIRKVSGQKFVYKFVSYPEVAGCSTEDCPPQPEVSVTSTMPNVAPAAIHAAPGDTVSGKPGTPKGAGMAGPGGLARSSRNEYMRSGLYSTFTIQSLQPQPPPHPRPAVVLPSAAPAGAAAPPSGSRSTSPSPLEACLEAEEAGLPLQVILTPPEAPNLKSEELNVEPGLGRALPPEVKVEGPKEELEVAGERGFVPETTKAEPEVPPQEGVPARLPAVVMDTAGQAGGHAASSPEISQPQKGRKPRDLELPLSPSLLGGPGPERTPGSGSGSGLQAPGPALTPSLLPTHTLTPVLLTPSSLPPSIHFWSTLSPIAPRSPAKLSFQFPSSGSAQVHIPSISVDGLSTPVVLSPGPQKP
Procedure, shortened: as §1

GABPA = target: T3, GABPA (Homo sapiens, UniProt Q06546 1-454)
T3 sequence: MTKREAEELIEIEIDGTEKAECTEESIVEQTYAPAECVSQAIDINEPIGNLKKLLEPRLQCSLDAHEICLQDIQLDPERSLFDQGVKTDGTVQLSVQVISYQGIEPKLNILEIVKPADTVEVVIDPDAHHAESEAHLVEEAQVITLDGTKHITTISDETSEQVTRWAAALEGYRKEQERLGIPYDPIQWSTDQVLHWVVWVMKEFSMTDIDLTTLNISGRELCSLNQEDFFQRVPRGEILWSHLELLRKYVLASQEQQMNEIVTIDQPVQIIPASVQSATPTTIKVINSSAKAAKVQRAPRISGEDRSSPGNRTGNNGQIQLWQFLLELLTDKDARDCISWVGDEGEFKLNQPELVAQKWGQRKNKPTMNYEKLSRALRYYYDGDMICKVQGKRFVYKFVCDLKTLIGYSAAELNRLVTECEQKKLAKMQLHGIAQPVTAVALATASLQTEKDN
Procedure, shortened: as §1

ERG = target: T4, ERG (Homo sapiens, UniProt P11308 1-479)
T4 sequence: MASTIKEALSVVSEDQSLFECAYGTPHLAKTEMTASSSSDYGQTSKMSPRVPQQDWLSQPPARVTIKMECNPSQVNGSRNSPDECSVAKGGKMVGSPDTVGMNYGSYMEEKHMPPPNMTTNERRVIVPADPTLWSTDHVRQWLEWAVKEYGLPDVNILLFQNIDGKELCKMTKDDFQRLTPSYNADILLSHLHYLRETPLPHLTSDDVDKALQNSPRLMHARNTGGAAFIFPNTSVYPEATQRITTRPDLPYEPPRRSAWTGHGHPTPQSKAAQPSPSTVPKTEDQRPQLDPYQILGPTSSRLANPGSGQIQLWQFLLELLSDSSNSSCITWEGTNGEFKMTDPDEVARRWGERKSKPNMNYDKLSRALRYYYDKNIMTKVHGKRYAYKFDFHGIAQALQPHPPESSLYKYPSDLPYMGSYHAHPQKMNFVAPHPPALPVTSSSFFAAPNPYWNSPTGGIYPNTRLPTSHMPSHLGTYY
Procedure, shortened: as §1

ELF1 = ELF1 (Homo sapiens, UniProt P32519 1-619)
Procedure, shortened: as §1

EHF = target: T5, EHF (Homo sapiens, UniProt Q9NZC4 1-300)
T5 sequence: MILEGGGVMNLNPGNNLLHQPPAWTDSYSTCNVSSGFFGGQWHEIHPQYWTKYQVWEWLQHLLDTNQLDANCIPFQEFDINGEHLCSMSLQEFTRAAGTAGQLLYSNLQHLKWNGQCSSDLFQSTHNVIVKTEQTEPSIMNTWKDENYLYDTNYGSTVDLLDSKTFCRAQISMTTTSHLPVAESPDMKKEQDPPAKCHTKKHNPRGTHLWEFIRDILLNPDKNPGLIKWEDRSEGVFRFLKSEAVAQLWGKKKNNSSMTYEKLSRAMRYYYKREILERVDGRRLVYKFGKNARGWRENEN
Procedure, shortened: as §1

SPI1 [1] = target: SPI1 (Homo sapiens, UniProt P17947 1-270)
Procedure, shortened: as §1

SPIB = SPIB (Homo sapiens, UniProt Q01892 1-262)
Procedure, shortened: as §1

ELK3 = target: T6, ELK3 (Homo sapiens, UniProt P41970 1-407)
T6 sequence: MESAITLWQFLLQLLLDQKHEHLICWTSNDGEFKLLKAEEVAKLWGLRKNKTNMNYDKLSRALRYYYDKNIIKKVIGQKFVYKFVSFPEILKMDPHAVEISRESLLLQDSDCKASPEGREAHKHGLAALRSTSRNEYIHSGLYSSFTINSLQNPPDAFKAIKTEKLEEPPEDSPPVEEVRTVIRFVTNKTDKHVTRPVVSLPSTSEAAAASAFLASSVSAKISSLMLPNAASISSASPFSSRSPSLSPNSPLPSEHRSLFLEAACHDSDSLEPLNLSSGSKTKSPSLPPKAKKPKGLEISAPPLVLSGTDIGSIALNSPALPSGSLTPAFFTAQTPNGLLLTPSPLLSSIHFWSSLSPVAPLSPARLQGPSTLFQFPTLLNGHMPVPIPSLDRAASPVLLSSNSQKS
Procedure, shortened: as §1

SPI1 [2] = target: SPI1 (Homo sapiens, UniProt P17947 1-270); remark: listed apart in the source
Procedure, shortened: as §1

Chain of SPIB (Q01892 whole entry): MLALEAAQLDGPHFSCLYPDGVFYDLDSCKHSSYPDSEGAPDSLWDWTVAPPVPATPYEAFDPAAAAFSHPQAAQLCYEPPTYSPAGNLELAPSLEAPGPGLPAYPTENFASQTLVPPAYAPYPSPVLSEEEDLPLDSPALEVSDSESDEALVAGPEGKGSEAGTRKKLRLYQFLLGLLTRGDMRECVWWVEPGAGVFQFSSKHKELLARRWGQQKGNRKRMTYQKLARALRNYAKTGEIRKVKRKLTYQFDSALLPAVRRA
Chain of ELF1 (P32519 whole entry): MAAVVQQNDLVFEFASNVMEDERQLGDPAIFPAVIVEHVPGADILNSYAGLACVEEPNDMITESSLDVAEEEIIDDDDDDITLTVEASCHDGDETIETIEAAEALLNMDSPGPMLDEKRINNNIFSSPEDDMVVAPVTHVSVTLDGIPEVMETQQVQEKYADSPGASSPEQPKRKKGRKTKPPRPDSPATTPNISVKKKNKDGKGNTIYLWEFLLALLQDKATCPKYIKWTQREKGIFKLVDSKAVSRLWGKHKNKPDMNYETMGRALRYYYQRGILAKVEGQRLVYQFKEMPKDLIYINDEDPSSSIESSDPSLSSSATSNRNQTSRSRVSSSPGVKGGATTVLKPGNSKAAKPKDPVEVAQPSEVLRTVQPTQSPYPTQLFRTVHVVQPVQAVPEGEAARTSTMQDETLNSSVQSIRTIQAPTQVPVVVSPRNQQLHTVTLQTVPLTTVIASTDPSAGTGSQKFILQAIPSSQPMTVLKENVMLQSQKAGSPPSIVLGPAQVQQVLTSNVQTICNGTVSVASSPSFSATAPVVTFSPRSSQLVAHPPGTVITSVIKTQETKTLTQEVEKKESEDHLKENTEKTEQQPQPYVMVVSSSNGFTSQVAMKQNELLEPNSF

Row | Sequence | binding signal (FLI1) | binding signal (ELK1) | binding signal (GABPA) | binding signal (ERG) | binding signal (ELF1) | binding signal (EHF) | binding signal (SPI1 [1]) | binding signal (SPIB) | binding signal (ELK3) | binding signal (SPI1 [2])
1 | ACTTCC | 7.89 fold enrichment (6-mer frequency, TF over GST control) | 8.92 fold enrichment (6-mer frequency, TF over GST control) | 7.33 fold enrichment (6-mer frequency, TF over GST control) | 10 fold enrichment (6-mer frequency, TF over GST control) | 7.99 fold enrichment (6-mer frequency, TF over GST control) | 8.81 fold enrichment (6-mer frequency, TF over GST control) | 12.7 fold enrichment (6-mer frequency, TF over GST control) | 8.52 fold enrichment (6-mer frequency, TF over GST control) | 9.72 fold enrichment (6-mer frequency, TF over GST control) | 
2 | CTACTC | 1.42 fold enrichment (6-mer frequency, TF over GST control) | 1.36 fold enrichment (6-mer frequency, TF over GST control) | 1.51 fold enrichment (6-mer frequency, TF over GST control) | 1.38 fold enrichment (6-mer frequency, TF over GST control) | 1.44 fold enrichment (6-mer frequency, TF over GST control) | 1.38 fold enrichment (6-mer frequency, TF over GST control) |  | 1.59 fold enrichment (6-mer frequency, TF over GST control) | 1.46 fold enrichment (6-mer frequency, TF over GST control) | 1.47 fold enrichment (6-mer frequency, TF over GST control)
3 | ACGTTT | 1.21 fold enrichment (6-mer frequency, TF over GST control) | 1.18 fold enrichment (6-mer frequency, TF over GST control) | 1.18 fold enrichment (6-mer frequency, TF over GST control) | 1.27 fold enrichment (6-mer frequency, TF over GST control) | 1.17 fold enrichment (6-mer frequency, TF over GST control) | 1.16 fold enrichment (6-mer frequency, TF over GST control) |  | 1.35 fold enrichment (6-mer frequency, TF over GST control) | 1.2 fold enrichment (6-mer frequency, TF over GST control) | 1.12 fold enrichment (6-mer frequency, TF over GST control)
4 | AACCTA | 1.03 fold enrichment (6-mer frequency, TF over GST control) | 1.08 fold enrichment (6-mer frequency, TF over GST control) | 1.1 fold enrichment (6-mer frequency, TF over GST control) | 1.01 fold enrichment (6-mer frequency, TF over GST control) | 1.1 fold enrichment (6-mer frequency, TF over GST control) | 1.11 fold enrichment (6-mer frequency, TF over GST control) |  | 1.1 fold enrichment (6-mer frequency, TF over GST control) | 1.1 fold enrichment (6-mer frequency, TF over GST control) | 1.08 fold enrichment (6-mer frequency, TF over GST control)
